Assay outcomes deposited in PubChem by several laboratories.
GRIN3A LBD mod: modulates the human NR3A ligand-binding domain | NR3A LBD differential scanning fluorimetry, Tm shift; 0% = protein alone, 100% = glycine-bound protein | Tm shift relative to glycine control, % at 25 µM | 2.5% of 340,000 active;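 active means melting temperature shift of at least 10% of the positive control shift, at one fixed dose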
UBC9 SUMO inh: blocks human SUMOylation mediated by UBC9; HTRF SUMOylation assay, SAE1/SAE2 + UBC9, in vitro; inhibition, % at 35 µM; P63279; AID 2006; 0.36% of 290,000 active; in the data active means inhibition above about 50%, passing the limit was not always enough
UBC13 inh: human UBC13 polyubiquitination inhibition. UBC13 polyubiquitin chain formation, TR-FRET. 0.47% of 330,000 active. inhibition, % at 20 µM; in the data active means inhibition above about 45%, passing the limit was not always enough
Target sequence (P61088 whole entry, looked up): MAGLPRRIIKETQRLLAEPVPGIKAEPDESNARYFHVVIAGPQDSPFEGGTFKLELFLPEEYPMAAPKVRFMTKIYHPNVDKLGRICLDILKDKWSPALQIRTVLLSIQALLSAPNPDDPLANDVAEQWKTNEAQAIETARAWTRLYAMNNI
HGIII-sPLA2 inh: Inhibits HGIII-sPLA2 liposome hydrolysis, primary screen | inhibition, % at 12.2 µM | QFRET BODIPY PC-A2 liposome hydrolysis, fluorescence | AID 743126 | 0.56% of 370,000 active | Q9NZ20;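 active means inhibition above mean plus 3 SD of compounds lying within the high and low control bounds, cut at about 19% in these data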;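 further: 0% = median of test compound wells and 100% = no enzyme DMSO wells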
Target sequence (Q9NZ20 whole entry, looked up): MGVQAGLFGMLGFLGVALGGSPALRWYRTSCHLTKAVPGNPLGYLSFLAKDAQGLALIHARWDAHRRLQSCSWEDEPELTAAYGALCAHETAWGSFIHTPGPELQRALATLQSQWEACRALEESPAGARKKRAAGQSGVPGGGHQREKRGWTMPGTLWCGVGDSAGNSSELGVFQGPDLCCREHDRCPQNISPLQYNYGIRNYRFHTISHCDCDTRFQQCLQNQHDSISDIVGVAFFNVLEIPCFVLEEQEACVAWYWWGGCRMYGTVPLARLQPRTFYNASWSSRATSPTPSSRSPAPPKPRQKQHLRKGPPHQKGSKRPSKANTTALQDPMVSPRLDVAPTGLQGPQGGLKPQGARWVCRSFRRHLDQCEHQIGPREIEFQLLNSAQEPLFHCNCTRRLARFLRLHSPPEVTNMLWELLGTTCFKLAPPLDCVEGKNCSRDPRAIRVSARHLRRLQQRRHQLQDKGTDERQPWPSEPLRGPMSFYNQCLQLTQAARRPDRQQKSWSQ
Active calls of the source: *; x = not tested or not shown. An excerpt weighted towards active compounds, which were near 3.3% of everything screened.

SMILES | GRIN3A LBD mod | UBC9 SUMO inh | UBC13 inh | HGIII-sPLA2 inh
O=C1c2ccccc2C(=O)N1/N=C/c1ccc(O)c(O)c1O | -2.1 | 71.5* | x | x
CS(=O)(=O)N1CCN(c2ccccc2NC(=O)Nc2cccc(Cl)c2)CC1 | 12.1* | 5.1 | 6.0 | -16.0
Nc1nonc1-n1nnc(C(=O)N/N=C/c2ccc(OCc3ccccc3F)cc2)c1CNc1ccccc1 | 34.0* | 18.8 | -11.1 | -8.2
O=C(Nc1ccccc1)Nc1nnc(SCc2ccc(Cl)cc2)s1 | 34.6* | -3.7 | -4.9 | -1.0
O=C(COC(=O)c1ccc2ncsc2c1)Nc1cccc(Cl)c1 | -2.2 | x | 8.8 | -23.3
O=C(Nc1cccc(O)c1)c1ccc(S(=O)(=O)N2CCCCCC2)cc1 | 2.2 | -15.9 | -0.9 | -26.2
CCOc1ccc(/C=N/Nc2ccccc2)cc1 | -0.9 | 21.4 | 0.2 | -2.9
CCCCOCCCNC(=O)C[C@H]1C[C@@]2(C(=O)OC)C(=C[C@H](C(C)C)O[C@@H]2C2CC2)N(CCC2=CCCCC2)C1=O | x | x | x | -4.8
Cc1oc(-c2ccccc2)cc1C(=O)Nc1ccc2ccccc2c1 | 15.1* | 11.8 | -10.6 | -8.2
O=C(O)CNC(=O)/C(=C\c1ccc2c(c1)OCO2)NC(=O)c1ccc(Br)cc1 | -0.6 | 7.1 | -8.6 | -5.4
Cc1ccc(C)c(N(C(=O)c2snc(C(N)=O)c2N)C(C(=O)NCC2CCCO2)c2cccs2)c1 (configuration not stated) | -0.6 | 19.1 | 18.5 | -6.8
Cn1cccc1-c1nc2ccc(NC(=O)c3cccs3)cc2[nH]1 | 16.1* | 5.1 | -7.2 | -6.0
COc1ccc(CCNC(=O)c2cccs2)cc1 | 30.9* | -6.5 | -3.6 | 16.7
CCCCN1C(=O)N2Cc3cc(OC)ccc3C2CS1(=O)=O (configuration not stated) | x | x | x | -2.0
CCCCNC(=O)C[C@H]1C[C@@]2(C(=O)OC)C(=C[C@H](C(C)(C)C)O[C@@H]2C)N(Cc2ccco2)C1=O | x | x | x | -9.9
CCN1/C(=C/c2ccc3ccccc3[n+]2CC)C=Cc2ccccc21 | -0.9 | -20.6 | -432.0 | 32.6*
Nc1ccc(C(=O)C(=O)c2ccc(N)cc2)cc1 | 4.1 | 15.8 | -10.2 | 3.7
CCOC(=O)c1c(-c2ccccc2)csc1N1C(=O)Nc2ccccc2N1O | -1.7 | 24.2 | -17.6 | -16.2
COc1ccc(C2CC(=O)c3c(C)nc(N4CCN(c5ccccc5)CC4)nc3C2)cc1 (configuration not stated) | 727.0* | 0.2 | 14.7 | 6.8
Oc1ccccc1C1Nc2cccc3cccc(c23)N1 | 11.5* | 26.0 | -25.9 | 2.2
COc1ccc(CCC(N)=O)cc1OC | -5.1 | -7.9 | -4.8 | -0.5
CC(=O)c1c(C(C)=O)c(C)n(-c2nc(-c3cccs3)c(C)s2)c1C | 11.6* | -9.1 | -0.6 | 3.3
CCc1nccn1CC(=O)c1ccc(O)c(O)c1 | x | x | x | 5.9
ON=C1c2ccccc2-c2ccc(O)cc21 | -15.4 | x | x | -18.4
C=CCN1[C@H](C)COc2cccc(N3CCSCC3)c2S1(=O)=O | x | x | x | 2.0
SMILES | GRIN3A LBD mod | UBC9 SUMO inh | UBC13 inh | HGIII-sPLA2 inh
CCOC(=O)C(=O)NNc1ccc(Cl)cc1 | -1.5 | 13.2 | -4.5 | 2.2
Cc1cc(C)cc(NC(=O)c2ccc(NC(=O)c3ccco3)cc2)c1 | 18.2* | 3.8 | -8.4 | -5.9
O=C(NCc1cccnc1)c1cc(-c2ccccc2)on1 | 10.5* | 11.9 | 4.9 | 2.1
C/C(=N\Nc1cccc([N+](=O)[O-])c1)c1ccccc1O | 30.6* | -1.0 | -1.4 | 2.9
O=[N+]([O-])c1ccc(-c2nc(NCc3cccnc3)c3ccccc3n2)cc1 | 37.1* | 6.3 | 4.6 | -0.9
C=CCn1c(SCC(=O)Nc2cc(C)on2)nc2sc(C)c(C)c2c1=O | 20.8* | -3.5 | -4.5 | 3.4
Cc1nnc(SCC(=O)Nc2sc3c(c2C(=O)c2ccccc2)CCCC3)s1 | 10.4* | 12.0 | -15.0 | -36.1
O=C(Nc1ccccc1Sc1ccccc1)c1ccc(F)cc1 | 18.8* | 8.9 | 1.4 | -2.2
C=CCN1C(C(=O)OC)CN(Cc2cn(Cc3ccc(OC)cc3)nn2)CCS1(=O)=O (configuration not stated) | x | x | x | 8.3
O=[N+]([O-])c1ccccc1C1Nc2cccc3cccc(c23)N1 | -7.0 | 12.8 | -35.4 | 1.4
O=C(Nc1ccc(Cl)cc1)c1ccc2ncsc2c1 | 23.9* | 5.1 | 10.9 | -0.6
O=C(NNC(=S)NCc1ccccc1)c1ccc(Br)cc1 | -3.5 | -25.4 | -4.7 | 2.8
C[C@H]1CCC[C@@H](O)CC(=O)c2c(O)cc(O)cc2CC(=O)O1 | x | x | x | -0.3
O=C(Nc1ccc(Cl)cc1)Nc1nnc(CSc2ccc(Cl)cc2)s1 | 27.5* | -15.5 | -5.3 | 2.4
COC(=O)[C@H](C)NC(=O)[C@@H]1CC=C[C@@H]2CCN(CCc3ccccc3)C(=O)[C@@H]21 | x | x | x | -0.6
O=C(CCC(=O)OCC(=O)c1ccc(Br)cc1)NC1CCCCC1 | 10.2* | 13.8 | -5.0 | -9.3
COCCCn1c(=N)c(C(=O)NC2CCCCC2)cc2c(=O)n3ccccc3nc21 | -0.3 | 19.7 | 9.7 | 0.8
Cc1ccc(NS(=O)(=O)c2cc(NC(=O)c3cc4c(s3)CCCC4)ccc2C)c(C)c1 | 24.7* | -4.8 | 14.9 | -3.5
COC(=O)c1cccc(NC(=O)NC(=O)c2ccccc2Cl)c1 | -0.2 | 8.1 | -4.6 | 8.3
COc1ccc(-c2csc(NC(=S)NC(=O)c3cccs3)n2)cc1Br | 38.2* | 30.3 | -13.0 | -3.8
COc1ccc(CCN(C)C(=O)CN2C(=O)c3ccccc3S2(=O)=O)cc1OC | 2.5 | 0.7 | -3.3 | 7.2
Cc1ccc(NC(=O)/C=C/c2cccc(C(F)(F)F)c2)cc1 | 24.6* | -19.4 | -7.3 | 3.3
COc1ccc(C(=O)OCCCN(C)C2CN(Cc3cn(Cc4ccc([N+](=O)[O-])cc4)nn3)S(=O)(=O)C2)cc1OC (configuration not stated) | x | x | x | 8.1
C[C@H](O)[C@@H]1CN2CCc3c([nH]c4cccc(-c5ccccc5)c34)[C@@H]2C[C@@H]1N(C)C(=O)C1CCCCC1 | x | x | x | 6.1
CCn1cc(/C=N\NC(=O)c2ccc3c(c2)c(C)c(C)n3Cc2ccccc2)c(C)n1 | 18.8* | -22.0 | 7.0 | -4.8
O=C(COc1ccc(Br)cc1Br)NC(=S)Nc1cccc(CO)c1 | -1.0 | 5.6 | 3.9 | -2.5
O=C(C1CCN(S(=O)(=O)c2ccc3[nH]c(=O)oc3c2)CC1)N1CCCN(Cc2ccccc2)CC1 | x | x | x | -10.2
COc1ccccc1C(=O)Nc1ccc(S(=O)(=O)Nc2cc(C)nc(C)n2)cc1 | 15.7* | 13.3 | -1.0 | -7.2
COC(=O)c1cccc(Cn2ccc3ccc(-c4ccc5ccn(C(=O)C6CCC6)c5c4)cc32)c1 | x | x | x | -4.8
